Test results reported in PubChem BioAssay (NCI).
Values joined by “and” are separate entries in the source; they are usually repeats but may differ in a detail not shown here. Equal values may be shown once. Compounds without any hit were thinned out: in the full panel of roughly 79,000, 15% have a hit. Rule as the data show it: active = growth inhibition above about 70%; inactive = the rest.

How the values were obtained:
[1] = NCI Yeast Anticancer Drug Screen. Data for the rad50 strain (AID 155);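 also: 0% = growth of vehicle-only cultures of the same strain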; conditions: S. cerevisiae rad50 strain growth inhibition; at 50.0 µM; stronger effect = higher value
Outline: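 Vehicle-treated cultures provide the reference for the growth inhibition reported for compound-exposed, repair-deficient yeast.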

[2] = NCI Yeast Anticancer Drug Screen. Data for the mec2-1 strain (AID 157); conditions: S. cerevisiae mec2-1 strain, at 50.0 µM, stronger effect = higher value
Outline: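 Strain: mec2-1 (DNA repair/cell cycle alteration). Compound exposure, then growth measured; inhibition expressed relative to vehicle.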

[3] = NCI Yeast Anticancer Drug Screen. Data for the sgs1 mgt1 strain (AID 161);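 also: 0% = growth of cultures given vehicle only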; conditions: S. cerevisiae sgs1 mgt1 strain, at 50.0 µM, stronger effect = higher value
Outline: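 Genetically altered yeast, compound exposure, growth inhibition relative to vehicle.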

[4] = NCI Yeast Anticancer Drug Screen. Data for the cln2 rad14 strain (AID 165);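 also: 0% = growth equal to vehicle treated cultures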; conditions: S. cerevisiae cln2 rad14 strain, at 50.0 µM, stronger effect = higher value
Outline: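 Compounds are applied to the cln2 rad14 yeast strain, and growth is then compared with that of vehicle-treated cultures to give inhibition.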

[5] = NCI Yeast Anticancer Drug Screen. Data for the bub3 strain (AID 167); conditions: S. cerevisiae bub3 mutant strain, at 50.0 µM, stronger effect = higher value
Outline: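 Mutant yeast screening strain plus compound; vehicle-treated cultures serve as the 0% inhibition reference.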

[6] = NCI Yeast Anticancer Drug Screen. Data for the mlh1 rad18 strain (AID 175); conditions: S. cerevisiae mlh1 rad18 strain growth inhibition; at 50.0 µM; stronger effect = higher value
Outline: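 Read-out is yeast growth inhibition, calculated against vehicle-only controls. The compound was applied to a strain engineered with DNA damage repair alterations.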

Measured: growth inhibition

CC(=O)OC1CCC2(C)C(=CCC3C2CCC2(C)C(Oc4ccccc4)CCC32)C1 (configuration not stated)
inactive: [1] -42.7% | [2] -28.4% | [3] -33.6% | [4] 3.55% | [5] -28.4% | [6] -46.1%

CC(C)OP(=O)(OC(C)C)C(=O)Nc1cc(Cl)ccc1Cl
inactive: [1] -23.5% | [2] 14.6% | [3] -6.35% | [4] -31% | [5] 15% | [6] -0.15%

C[C@@]1(CCCCCCCCCCc2ccccc2)C[C@@]2(C)OC(=O)C[C@H]2OO1
inactive: [1] -15.1% | [2] -6.05% | [3] -20.2% | [4] -39% | [5] -80.7% | [6] -25.6%

NNC(=O)Nc1nn[nH]n1
inactive: [1] 1.75% and -6.75% | [2] 8.2% and 8.5% | [3] 10.2% and -6.75% | [4] -19.4% and 6% | [5] -15% and 12.6% | [6] 7.95% and -3.6%

O=C1CCC(=O)N1[N+](=O)[O-]
inactive: [1] -17.2% | [2] -10.2% | [3] -18.8% | [4] 2.95% | [5] -2.45% | [6] -16%

CS(=O)(=O)OCCN(CCCl)c1cc(C(N)=O)c([N+](=O)[O-])cc1[N+](=O)[O-]
inactive: [1] -6.8% | [2] -5.5% | [3] 5.45% | [4] -16.4% | [5] -11.4% | [6] -1.65%

COP(=O)(NC12CC3CC(CC(C3)C1)C2)OC
inactive: [1] -4.75% | [2] 5.45% | [3] -13.4% | [4] 15.7% | [5] -1.1% | [6] -16.7%

ClCCN(CCCl)c1ccc(/C=N/N2CCN(/N=C/c3ccc(N(CCCl)CCCl)cc3)CC2)cc1
inactive: [1] 7.85% | [2] -2.9% | [3] 21.9% | [4] 7.85% | [5] -11.1% | [6] -1.25%

O=C(O)c1ccc(Cl)c(Cl)c1
inactive: [1] 1.7% | [2] -5.4% | [3] 3.9% | [4] -14.2% | [5] 5.95% | [6] 0.45%

COc1ccc2c(c1O)C13CCN(C)C(C2)C1CCC(O)C3 (configuration not stated)
inactive: [1] -16.4% | [2] 2.95% | [3] -11.8% | [4] -11.8% | [5] -1.7% | [6] -20%

C[As+](C)(C)c1cccc(N)c1
inactive: [1] -1.6% | [2] -6.6% | [3] -10.1% | [4] -14.8% | [5] -1% | [6] 0.45%

CCOP(=O)(CCBr)Oc1ccc([N+](=O)[O-])cc1 (configuration not stated)
inactive: [1] -17.9% | [2] 11.8% | [3] -16.4% | [4] -2.6% | [5] 7.3% | [6] -20%

O=C1CC2(CCNCC2)C(=O)N1N1CCOCC1
inactive: [1] 19.6% | [2] -0.15% | [3] 5.4% | [4] 7.55% | [5] 2.6% | [6] 6%

C=CC[NH-].C=CC[NH-].CC(=O)CC(C)=O.CC(=O)CC(C)=O.[Ni+2]
inactive: [1] -2.65% | [2] -6.75% | [3] -7.4% | [4] -9.35% | [5] -1.1% | [6] -3.35%

CC(C)Oc1ccccc1OC(=O)N(C)C=O
inactive: [1] -15.9% | [2] -2.7% | [3] -6.8% | [4] -18% | [5] -17.3% | [6] -15.4%

O=C(CP(=O)(O)O)NC(CC(=O)OCc1ccccc1)C(=O)OCc1ccccc1 (configuration not stated)
inactive: [1] 12.8% and 33% | [2] 7.65% and -0.7% | [3] 16.9% and 20.3% | [4] 14.9% and 12.6% | [5] 2.05% and 1.2% | [6] -3.4% and 3.45%

Cc1cc(Cl)nc(N)n1
inactive: [1] -5.3% | [2] 4.55% | [3] -5.4% | [4] -13.9% | [5] 10.1% | [6] -21.4%

N#CC(C#N)c1ccccc1
inactive: [1] 29.1% | [2] 2.6% | [3] 3.5% | [4] -4.05% | [5] 8.75% | [6] 1.2%

[CH3][Sn]1([CH3])[c]2ccccc2Oc2cccc[c]21
inactive: [1] -11.9% | [2] 1.65% | [3] 4.7% | [4] -1.2% | [5] 33.5% | [6] -17.6%

Nc1ccc(C(=O)Nc2ccc([As](=O)(O)O)cc2)cc1
inactive: [1] 4.35% | [2] 11.4% | [3] 7.8% | [4] -17.3% | [5] 5.4% | [6] 23.9%

CC(C)(C1CCC(O)CC1)C1CCC(O)CC1 (configuration not stated)
inactive: [1] 19.5% and 13.4% | [2] -19.5% and -13.6% | [3] -12.2% and -21.9% | [4] -12.6% and -17.6% | [5] -5.75% and -21.8% | [6] 31.4% and 16.1%

c1ccc(CCN2CCOCC2)nc1
inactive: [1] 17.3% | [2] 1.6% | [3] -8.95% | [4] 52% | [5] 4.55% | [6] 3.85%

CCCCCOP(=O)(OCCCCC)C(=O)Nc1ccc([N+](=O)[O-])cc1
inactive: [1] -12.9% | [2] 4.85% | [3] -5.25% | [4] -3.2% | [5] -1.8% | [6] 10.9%

NC(CSC(c1ccccc1)c1ccccc1)C(=O)O (configuration not stated)
inactive: [1] 6.3% | [2] 0% | [3] 3.35% | [4] 5% | [5] 13.4% | [6] 3.5%

CCC1(CC(C)(C)Cl)C(=O)NC(=O)NC1=O
inactive: [1] -4.55% | [2] -7.7% | [3] -21.4% | [4] -30.7% | [5] 3.45% | [6] -20%

CCN(CC)C(=O)CCN1CC1
inactive: [1] 10.4% | [2] -0.65% | [3] 12.3% | [4] 19.5% | [5] 5.1% | [6] -1.25%

CC12CCC(=O)C=C1CCC1C2CCC2(C)C(OC(=O)C34C=CC(=O)C3C3C=CC4CC3)CCC12 (configuration not stated)
inactive: [1] 31.4% | [2] -1.2% | [3] 14.3% | [4] 22.6% | [5] -4.45% | [6] 19.2%

CCOP(O)(=S)OCC
inactive: [1] 16.8% and 9.55% and 2.25% | [2] 23.4% and 10.2% and 2.35% | [3] 11.6% and 7.65% and -4.2% | [4] -2.05% and 20.1% and 6.7% | [5] -15.8% and -14.5% and -14% | [6] 17% and 18.8% and 3.2%

Cc1cc(O)ccc1[N+](=O)[O-]
inactive: [1] 1.15% | [2] -1.2% | [3] 11.8% | [4] 9.6% | [5] 2.9% | [6] 2.95%

COc1ccc2c(c1OC(C)=O)-c1cc(O)cc3c1C(C2)N(C(=O)CN(CCCl)CCCl)CC3 (configuration not stated)
inactive: [1] 19.6% and 6.5% | [2] 8.65% and 5.4% | [3] 24.7% and -25.4% | [4] 10.8% and -4.95% | [5] 22.2% and -7.95% | [6] -21.7% and -30.4%

Nc1cc(N)nc(N)n1
inactive: [1] 18.1% | [2] -2.9% | [3] 1.35% | [4] -4.6% | [5] -18.9% | [6] 6.2%

COP1(=O)Oc2ccccc2C(=O)C(C(F)(F)F)(C(F)(F)F)O1 (configuration not stated)
inactive: [1] -16.9% | [2] -1.6% | [3] -15.8% | [4] 5.05% | [5] -20.2% | [6] -34.1%

CC(=O)O
inactive: [1] 2.15% | [2] -13% | [3] 7.5% | [4] 4.05% | [5] 1.45% | [6] 0.55%

CN(CCOC(=O)c1ccc(Br)cc1)[N+](=O)[O-]
inactive: [1] 8.9% | [2] 3.2% | [3] -6.25% | [4] 5.8% | [5] 38.9% | [6] 22.9%

COP(=O)(CC(=O)CCCCC1OCCO1)OC
inactive: [1] 2.25% | [2] 0% | [3] 1.3% | [4] -22.8% | [5] -5.3% | [6] -4.85%

CCC(=O)c1ccc(C)cc1
inactive: [1] -11.5% | [2] 1.2% | [3] -10.4% | [4] -16.7% | [5] 4.2% | [6] -3.45%

CCN(CC)C(=O)N1CC2CCC(C1)N2C
inactive: [1] -4.6% | [2] 3.55% | [3] -6.9% | [4] -5.45% | [5] -9.95% | [6] -10.2%

O=[P+](O)C(O)c1ccccc1 (configuration not stated)
inactive: [1] -20.6% | [2] -27.9% | [3] -14.1% | [4] 4.9% | [5] -10.8% | [6] -7.7%

COc1cccc(C2(C#N)CCN(C)CC2)c1
inactive: [1] 28.1% | [2] 23.1% | [3] 22.7% | [4] -7.45% | [5] 12.7% | [6] 62.5%

COP(=O)(O)NC(C)=O
inactive: [1] 13.7% | [2] -23.9% | [3] 8.85% | [4] -64.5% | [5] 9.45% | [6] -8.4%

Cc1ccc(NC(=O)C(Cl)(Cl)Cl)cc1Cl
inactive: [1] 1.8% | [2] 20.6% | [3] 16.4% | [4] -5.2% | [5] 25.2% | [6] 14.8%

CCN(CCCl)c1cc(C(=O)NCCCN(C)CCCNC(=O)c2cc(N(CC)CCCl)c([N+](=O)[O-])cc2[N+](=O)[O-])c([N+](=O)[O-])cc1[N+](=O)[O-]
inactive: [1] -4.75% | [2] -2.9% | [3] -17% | [4] -4.05% | [5] -2.2% | [6] -9%
